# Bioassay records (PubChem BioAssay)
# Most compounds without a hit are left out; they make up all but 3.5% or so of the library.
# KCNK9 block = human KCNK9 channel inhibition; actives 1.2% (n = 310,000); B-score at 10 µM; HEK293 KCNK9, FluxOR thallium flux fluorescence; active compounds read low; AID 488922; Q9NPC2;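 active means ratio B-score over 3 SD below the library mean, with starting fluorescence within 5 SD of its mean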;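 further: negative B-score means less thallium flux so channel inhibition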
# TMEM16A inh = inhibitors of mouse TMEM16A calcium-activated chloride channel. Q8BHY3. actives 1.2% (n = 310,000). normalized B-score (activity score, 25-100; higher = stronger inhibition) at 10 µM. AID 588511. HEK293 TMEM16A/YFP iodide influx fluorescence, ionomycin;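 active means ratio plate-corrected score three or more library SD toward inhibition, starting fluorescence score within five deviations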;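 further: score derived from kinetic fluorescence span divided by baseline fluorescence per well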
# Kir21 block = blocks the mouse Kir2.1 inward-rectifier potassium channel. P35561. HEK293-Kir2.1, FluxOR thallium flux fluorescence; active compounds read low. B-score at 10 µM. actives 0.85% (n = 310,000);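 active means fluorescence ratio B-score at or below minus 3 SD of library scores, with starting-brightness B-score within 2 SD, cut at about -4.2 in these data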;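 further: channel flux triggered by added potassium and thallium sulfate stimulus; B-score of peak minus minimum fluorescence over baseline after thallium stimulus; more negative B-score means stronger Kir2.1 block with less thallium influx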
# Target sequence (P35561 whole entry, looked up): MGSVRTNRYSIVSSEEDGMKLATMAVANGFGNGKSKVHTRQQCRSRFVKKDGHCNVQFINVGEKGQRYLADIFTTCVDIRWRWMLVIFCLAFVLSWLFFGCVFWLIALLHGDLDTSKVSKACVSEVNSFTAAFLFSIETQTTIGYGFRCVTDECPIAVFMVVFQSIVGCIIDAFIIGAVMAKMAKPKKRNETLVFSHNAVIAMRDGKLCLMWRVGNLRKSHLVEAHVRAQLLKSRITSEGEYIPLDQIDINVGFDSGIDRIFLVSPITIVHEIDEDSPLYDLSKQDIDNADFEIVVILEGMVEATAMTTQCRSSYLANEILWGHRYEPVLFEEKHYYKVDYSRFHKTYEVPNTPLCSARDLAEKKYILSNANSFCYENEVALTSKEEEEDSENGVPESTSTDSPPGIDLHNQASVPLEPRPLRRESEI
# ANO1 activ = mouse TMEM16A channel activation, primary screen | Q8BHY3 | HEK293 TMEM16A/YFP-H148Q/I152L, iodide quench fluorescence; active compounds read low | B-score at 10 µM | actives 0.3% (n = 340,000);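 active means fluorescence-ratio B-score plate-corrected deviation score at least 3 library SD below zero, with starting fluorescence score within 5 deviations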;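 further: channel opened by trigger with iodide after compound preincubation; score built on the fluorescence ratio of max minus min over baseline; more negative score means more quench and so TMEM16A activation or potentiation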
# KCNK3 inh = human KCNK3 channel inhibition, primary screen | CHO-KCNK3 thallium flux, FluxOR fluorescence; active compounds read low | B-score at 10 µM | actives 0.84% (n = 340,000) | O14649;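 active means B-score under library mean minus 4 SD, starting fluorescence ratio at most library mean plus 5 SD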;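 further: more negative B-score means stronger inhibition of thallium flux through KCNK3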
# KCNK9 block conf = human KCNK9 inhibitor confirmation. inhibition, % at 10 µM. shares compounds with KCNK9 block. HEK293 KCNK9 cells, FluxOR thallium flux fluorescence. actives 43% (n = 4,900);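 active means thallium signal inhibited by more than 5 SD of the compound-free buffer control wells, on both duplicate plates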;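 further: 0% = assay buffer control wells without compound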
# Kir2-1 spec = selectivity of KCNK9 modulators against mouse Kir2.1 | shares compounds with KCNK9 block | Kir2.1 cells, FluxOR thallium flux fluorescence | inhibition, % at 10 µM | actives 4% (n = 4,900);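 active means thallium signal drop more than 5 SD beyond the mean of the no-compound control wells, seen in both duplicate plates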;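 further: signal is fluorescence rise after thallium addition divided by baseline fluorescence; plate controls were assay buffer only for no effect and full block by chlorpromazine control for full effect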
# KCNK9 uninduced = non-induced cell nonspecific activity of KCNK9 modulators. shares compounds with KCNK9 block. non-induced KCNK9-HEK293, FluxOR thallium flux. inhibition, % at 10 µM. actives 40% (n = 4,900). AID 492997;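 active means thallium signal drop beyond 5 SD of the untreated control mean, on both duplicate plates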;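 further: plate controls were buffer only IC0 wells for no effect and SID17386958 at its maximal inhibitory level for full effect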
# TMEM16A reconf = re-confirmation of mouse TMEM16A chloride channel inhibitors; shares compounds with TMEM16A inh; HEK293 TMEM16A/YFP-H148Q, iodide quench fluorescence; ionomycin added to raise cell calcium; inhibition, % at 10 µM; actives 39% (n = 2,300);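 active means mean duplicate percent inhibition, scaled so buffer wells are 0 and the reference blocker 100, over three buffer SD above buffer mean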
# TMEM16A Ca cntr = alters calcium mobilization in TMEM16A HEK293 cells, counter-screen | calcium response (% of ionomycin), % at 10 µM | shares compounds with TMEM16A inh | TMEM16A/YFP HEK293, Fluo4 calcium mobilization | actives 2% (n = 2,300);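 active means duplicate-averaged calcium signal over 20% of the ionomycin maximum, relative to buffer baseline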;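 further: each well's signal is peak minus trough fluorescence divided by its pre-addition baseline; 0% = buffer wells and 100% = ionomycin wells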
# Parental YFP cnt = parental YFP-HEK293 iodide quench counter-screen activity | shares compounds with TMEM16A inh | ionomycin | YFP ratio F(max-min)/F0 at 10 µM | 2,300 tested, under 10 active | AID 652233;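 active means yellow fluorescent protein signal ratio exceeding the buffer control mean by over 5 SD of those controls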;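 further: ratio is mean of duplicate wells from kinetic YFP trace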
# ClC-1 inh = selectivity of TMEM16A inhibitors: inhibition of rat ClC-1 chloride channel; shares compounds with TMEM16A inh; CHO ClC-1-YFP, iodide influx fluorescence quench; iodide control reads 0, buffer control 100; ratio percent, % at 10 µM; 2,300 tested, under 10 active;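 active means duplicate-mean ratio percent above the mean of iodide-only control wells, which defines zero, plus 5 of their SD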;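 further: higher percent means stronger block of ClC-1 iodide influx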
# KCNK3 confirm = confirmation of human KCNK3 two-pore domain potassium channel inhibitors. CHO-KCNK3 thallium flux, FluxOR fluorescence; 0% buffer, 100% carvedilol maximal block. shares compounds with KCNK3 inh. ratio percent of control, % at 10 µM. actives 99% (n = 2,400);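 active means ratio percent of control, averaged over triplicates, above buffer control mean plus 5 SD, cut at about 64% in these data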;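 further: ratio is the fluorescence rise from min to max over baseline after thallium stimulus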
# KCNK3 uninduced = activity in cells without induced KCNK3 expression; AID 651747; actives 40% (n = 2,400); shares compounds with KCNK3 inh; non-induced KCNK3 parental cells, FluxOR thallium flux; active compounds read low; thallium flux ratio (lower = more inhibition) at 10 µM;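 active means thallium flux ratio, averaged over three wells, more than 5 SD below the buffer control mean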;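 further: host cells are CHO cells without KCNK3 induction; ratio is peak minus trough fluorescence over baseline then normalized to buffer controls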
# * hit, by the source's call; i = inactive; · = no result shown.
SMILES,KCNK9 block,TMEM16A inh,Kir21 block,ANO1 activ,KCNK3 inh,KCNK9 block conf,Kir2-1 spec,KCNK9 uninduced,KCNK3 confirm,KCNK3 uninduced,others
O=C(c1sc2ccccc2c1Cl)N(Cc1ccccc1)C1CCS(=O)(=O)C1 (stereo not drawn),i,i,1.4,i,i,·,·,·,·,·,
Cn1c(N2CCN(C(=O)NC34CC5CC(CC(C5)C3)C4)CC2)nc2ccccc21,i,i,0.25,i,i,·,·,·,·,·,
COc1ccc(NC(=O)CN(C)C(=O)Cn2cnc3c2c(=O)n(C)c(=O)n3C)cc1,i,i,0.92,i,i,·,·,·,·,·,
COC(=O)c1ccsc1NC(=O)CN1CCN(c2ccc(F)cc2)CC1,-11*,i,-0.27,i,i,i,i,28%*,105*,i,
CC(C)=CCc1c(O)cc2oc3c(CC=C(C)C)c(O)c(O)c(CC=C(C)C)c3c(=O)c2c1O,-13*,100*,0.12,i,-9.2*,62%*,i,34%*,146*,0.11*,
CC(C)(C)c1ccc(/C=C/C(=O)N2CCc3ccccc3C2)cc1,i,i,0.07,i,-11*,i,i,26%*,124*,0.15*,
CC1/C(=C\c2ccc(Cl)cc2)C(=O)C2CC1C2(C)C (stereo not drawn),i,i,2.5,i,i,i,i,i,·,·,
O=C1c2cccc3c(N4CCCCC4)ccc(c23)C(=O)N1CCO,i,i,-0.38,i,i,·,·,·,·,·,TMEM16A reconf=i;TMEM16A Ca cntr=i;Parental YFP cnt=-1.1;ClC-1 inh=-50
Oc1cc2c(cc1C(c1ccc(Cl)c(Cl)c1)N1CCCC1)OCO2 (stereo not drawn),-8.7*,·,0.73,i,-12*,i,i,41%*,136*,0.15*,
COc1ccc(C(=O)CCc2ccccc2)c(O)c1,i,i,2,i,i,·,·,·,·,·,
COc1ccccc1C/C(N)=N/OC(=O)COc1ccc(C)cc1C,i,i,-1.9,i,i,i,i,i,·,·,
CN(CC(=O)Nc1cccc(C(F)(F)F)c1)Cc1ccccc1,-15*,i,-0.92,i,-12*,64%*,i,41%*,106*,i,
COc1ccc(C)cc1N(CC(=O)O)S(=O)(=O)c1ccc(C)cc1,i,i,-0.07,i,i,·,·,·,·,·,TMEM16A reconf=i;TMEM16A Ca cntr=i;Parental YFP cnt=-0.63;ClC-1 inh=-6
CCCCNC(NCCCC)=C(S(=O)(=O)CC)S(=O)(=O)CC,i,25*,-1.3,i,i,·,·,·,·,·,TMEM16A reconf=i;TMEM16A Ca cntr=i;Parental YFP cnt=-1.1;ClC-1 inh=-4
COc1ccc(C(C)=O)cc1COC(=O)c1cc2ccccc2cc1O,-15*,i,2.2,i,-13*,32%*,i,29%*,109*,i,
CCc1noc(C)c1C(=O)N1CCSC1=Nc1cccc(Cl)c1C,-8.9*,i,-3.5,i,-11*,64%*,i,42%*,113*,i,
Cc1cc(C(=O)Nc2ncn(Cc3ccc(F)cc3)n2)ccc1[N+](=O)[O-],i,i,-0.45,i,i,·,·,·,·,·,
S=C(NCC1CCCO1)Nc1cccc(Cl)c1 (stereo not drawn),i,i,-0.1,i,i,·,·,·,·,·,
COc1ccc(C(=O)C2CCCN(C(=O)c3noc4c3CCCC4)C2)cc1F (stereo not drawn),i,i,-0.36,i,i,i,i,i,·,·,
Cc1ccc2nc(SCC(=O)Nc3cc(C)on3)nc(=O)n2c1,i,i,-0.05,i,i,·,·,·,·,·,
O=C(O)c1ccc(CNCc2ccc(F)cc2)cc1,i,i,0.15,i,i,·,·,·,·,·,
Cc1ccc(NC(=S)N(CCN2CCCCC2)Cc2ccco2)cc1Cl,-8.2*,i,1.1,-5.1*,-10*,i,i,26%*,108*,i,
CC(C1CC1)N(Cc1ccccc1)C(=S)Nc1cccc(C(F)(F)F)c1 (stereo not drawn),-13*,100*,-0.62,i,-9.2*,56%*,i,39%*,125*,i,
O=C(CNC(=O)c1sc2ccccc2c1Cl)OCc1ccccc1,i,i,1.4,i,i,·,·,·,·,·,
Cc1cccc(N2CCN(C(=O)c3c(C)nn(Cc4ccccc4Cl)c3C)CC2)c1C,i,i,-0.37,i,i,i,i,i,·,·,
SMILES,KCNK9 block,TMEM16A inh,Kir21 block,ANO1 activ,KCNK3 inh,KCNK9 block conf,Kir2-1 spec,KCNK9 uninduced,KCNK3 confirm,KCNK3 uninduced,others
NC(=S)NC(c1ccccc1)c1ccncc1 (stereo not drawn),i,i,0.13,i,i,·,·,·,·,·,
O=C(CC1COc2ccccc2O1)NCc1ccccc1 (stereo not drawn),i,i,1,i,i,·,·,·,·,·,
C#CCN(Cc1ccco1)C(=O)c1cc(COc2ccc(F)cc2Cl)on1,-9.3*,i,-0.03,i,-11*,i,i,34%*,115*,0.15*,
Cc1cccc(NC(=S)N/N=C/c2cccn2Cc2ccc(F)cc2)c1,-14*,i,-2.1,i,-9.3*,60%*,i,i,63*,i,
COc1ccc(C(=O)N/C(=C\c2cn(C)c3ccccc23)C(=O)NCCCn2ccnc2)cc1,i,i,-2.6,i,i,·,·,·,·,·,
Cc1cc(/C=N/NC(=O)c2cccs2)c(C)n1-c1ccccc1,-10*,i,1.1,i,-10*,43%*,i,i,118*,0.14*,
C/C(N)=C(/C#N)C(=O)CSc1nnc(NC(C)C)s1,i,i,-1.2,i,i,·,·,·,·,·,
COn1c(-c2ccccc2)nc2ncccc21,i,i,0.71,i,i,·,·,·,·,·,
